PubChem BioAssay (NCI)
This is part of a sample that, as a whole, favours compounds with a hit. Of some 79,000 tested, about 15% had one in any assay. Calls of active or inactive are those of the source. No stated cut-off is given here; in the data, active means growth inhibition above about 70%; inactive means the rest.

Experiments:
[1] = NCI Yeast Anticancer Drug Screen. Data for the sgs1 strain (AID 173);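 further: 0% = growth of vehicle-only control cultures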; details: S. cerevisiae sgs1 mutant, hits give high values
How it was run: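 Compounds applied to genetically altered yeast; growth compared with vehicle-treated cultures to give % inhibition.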

[2] = NCI Yeast Anticancer Drug Screen. Data for the mlh1 rad18 strain (AID 175); details: S. cerevisiae mlh1 rad18 strain growth inhibition, hits give high values
How it was run: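 Cells of a genetically altered yeast strain, deficient in DNA damage repair, were treated with compound. Their growth was then compared with that of vehicle-treated cultures to give inhibition.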

[3] = NCI Yeast Anticancer Drug Screen. Data for the rad18 strain (AID 177); details: S. cerevisiae rad18 mutant growth inhibition, hits give high values
How it was run: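 Compounds are applied to a repair-deficient yeast strain, and growth is compared with that of vehicle-treated cultures to give percent inhibition.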

[4] = NCI Yeast Anticancer Drug Screen. Data for the rad52 strain (AID 147);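 further: 0% = growth of vehicle-treated control cultures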; details: S. cerevisiae rad52 mutant growth inhibition, hits give high values
How it was run: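 DNA repair-defective yeast; compound exposure; growth scored against vehicle controls.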

[5] = NCI Yeast Anticancer Drug Screen. Data for the mgt1 strain (AID 153); details: S. cerevisiae mgt1 mutant growth inhibition, hits give high values
How it was run: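 Growth inhibition relative to vehicle controls was scored for the mgt1 yeast strain after compound exposure.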

[6] = NCI Yeast Anticancer Drug Screen. Data for the rad50 strain (AID 155);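 further: 0% = growth of vehicle-only cultures of the same strain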; details: S. cerevisiae rad50 strain growth inhibition, hits give high values
How it was run: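 A DNA repair-deficient yeast mutant serves as the test organism; compound-induced growth inhibition is calculated against vehicle-treated cells.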

[7] = NCI Yeast Anticancer Drug Screen. Data for the mec2-1 strain (AID 157); details: S. cerevisiae mec2-1 strain, hits give high values
How it was run: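 Growth inhibition is read against vehicle-treated controls after compound exposure of the mec2-1 yeast strain, which is defective in DNA damage repair or cell cycle control.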

[8] = NCI Yeast Anticancer Drug Screen. Data for the rad14 strain (AID 159);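 further: 0% = growth of vehicle-treated control cultures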; details: S. cerevisiae rad14 strain growth inhibition, hits give high values
How it was run: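 Vehicle-treated cultures served as the baseline for growth inhibition of a DNA repair-mutant yeast strain exposed to each compound.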

[9] = NCI Yeast Anticancer Drug Screen. Data for the sgs1 mgt1 strain (AID 161);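 further: 0% = growth of cultures given vehicle only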; details: S. cerevisiae sgs1 mgt1 strain, hits give high values
How it was run: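 Percent growth inhibition was derived by comparing compound-exposed mutant yeast with vehicle-exposed cultures. The strain carries alterations in DNA damage repair.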

[10] = NCI Yeast Anticancer Drug Screen. Data for the CLN2oe strain (AID 163);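 further: 0% = growth of vehicle-only control cultures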; details: S. cerevisiae CLN2oe strain, hits give high values
How it was run: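 Compound-treated yeast; growth vs vehicle ctrl = % inhibition. Genetically altered strain (cell-cycle control).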

[11] = NCI Yeast Anticancer Drug Screen. Data for the cln2 rad14 strain (AID 165);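 further: 0% = growth equal to vehicle treated cultures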; details: S. cerevisiae cln2 rad14 strain, hits give high values
How it was run: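 Growth inhibition, relative to vehicle-treated controls, is the read-out. The test organism is a yeast strain with defined genetic alterations, cln2 rad14.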

[12] = NCI Yeast Anticancer Drug Screen. Data for the bub3 strain (AID 167); details: S. cerevisiae bub3 mutant strain, hits give high values
How it was run: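 Inhibition values come from growth of compound-treated mutant yeast normalised to vehicle-treated controls.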

[13] = NCI Yeast Anticancer Drug Screen. Data for the wt2 strain (AID 169);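 further: 0% = growth of vehicle-treated yeast cultures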; details: S. cerevisiae wt2 strain growth inhibition, hits give high values
How it was run: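 Compound exposure of yeast; growth compared with vehicle controls; inhibition reported.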

[14] = NCI Yeast Anticancer Drug Screen. Data for the mlh1 strain (AID 171);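 further: 0% = growth of vehicle-treated control cultures of the same strain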; details: S. cerevisiae mlh1 strain growth inhibition, hits give high values
How it was run: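 Compounds are applied to a genetically altered yeast strain, and its growth is compared with that of vehicle-treated cultures to give percent inhibition.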

[15] = NCI Yeast Anticancer Drug Screen. Data for the rad50EPP+ strain (AID 151);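 further: 0% = growth of vehicle-treated control cultures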; details: S. cerevisiae rad50 mutant strain, hits give high values
How it was run: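 rad50EPP+ yeast treated with test compounds. Readout: growth vs vehicle control.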

[16] = NCI Yeast Anticancer Drug Screen. Data for the wt1 strain (AID 149);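 further: 0% = growth of vehicle-treated wt1 cultures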; details: S. cerevisiae wt1 strain (SPY 50644) growth inhibition, hits give high values
How it was run: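 Vehicle-normalised growth inhibition; strain wt1; compound exposure.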

[17] = at 5.0 µM (retest, dose inferred, filed as 0.5)
[18] = at 50.0 µM (retest, dose inferred, filed as 5.0)

Measured: growth inhibition

CC1C(c2ccccc2)SC(=N)N1C (configuration not stated)
inactive: [1]; at 1.2 µM -1% | [1]; at 3.7 µM 0% | [1]; at 11.0 µM 1% | [1]; at 33.0 µM 1% | [1]; at 100.0 µM 0% | [2]; [17] 6% | [2]; [18] 52% | [2]; at 50.0 µM -18.4% | [3]; at 1.2 µM -1% | [3]; at 3.7 µM 1% | [3]; at 11.0 µM -2% | [3]; at 33.0 µM -3% | [3]; at 100.0 µM -4%

BrC1C2CCC3OC3C12 (configuration not stated)
active: [4]; at 11.0 µM 97% | [4]; at 33.0 µM 99% | [4]; at 100.0 µM 99% | [5]; at 11.0 µM 77% | [5]; at 33.0 µM 99% | [5]; at 100.0 µM 99% | [6]; at 11.0 µM 92% | [6]; at 33.0 µM 97% | [6]; [18] 99% | [6]; at 50.0 µM 99.5% | [6]; at 100.0 µM 98% | [7]; at 11.0 µM 93% | [7]; at 33.0 µM 99% | [7]; [18] 100% | [7]; at 50.0 µM 99.7% | [7]; at 100.0 µM 99% | [8]; at 11.0 µM 98% | [8]; at 33.0 µM 99% | [8]; at 100.0 µM 99% | [9]; [18] 100% | [9]; at 50.0 µM 99.5% | [10]; at 33.0 µM 99% | [10]; at 100.0 µM 99% | [11]; [18] 99% | [11]; at 50.0 µM 99% | [12]; at 33.0 µM 99% | [12]; [18] 100% | [12]; at 50.0 µM 99.3% | [12]; at 100.0 µM 99% | [13]; at 11.0 µM 98% | [13]; at 33.0 µM 99% | [13]; at 100.0 µM 99% | [14]; at 11.0 µM 86% | [14]; at 33.0 µM 99% | [14]; at 100.0 µM 99% | [1]; at 11.0 µM 98% | [1]; at 33.0 µM 99% | [1]; at 100.0 µM 99% | [2]; [17] 74% | [2]; [18] 99% | [2]; at 50.0 µM 99.5% | [3]; at 11.0 µM 95% | [3]; at 33.0 µM 98% | [3]; at 100.0 µM 99%
inactive: [4]; at 1.2 µM 3% | [4]; at 3.7 µM 16% | [5]; at 1.2 µM 2% | [5]; at 3.7 µM 3% | [6]; at 1.2 µM 3% | [6]; at 3.7 µM 7% | [6]; [17] 41% | [7]; at 1.2 µM 0% | [7]; at 3.7 µM 5% | [7]; [17] 28% | [8]; at 1.2 µM 0% | [8]; at 3.7 µM 3% | [9]; [17] 65% | [10]; at 1.2 µM 2% | [10]; at 3.7 µM -3% | [10]; at 11.0 µM 53% | [11]; [17] 8% | [12]; at 1.2 µM -4% | [12]; at 3.7 µM -5% | [12]; [17] 2% | [12]; at 11.0 µM 42% | [13]; at 1.2 µM -1% | [13]; at 3.7 µM 2% | [14]; at 1.2 µM -1% | [14]; at 3.7 µM 4% | [1]; at 1.2 µM -1% | [1]; at 3.7 µM 11% | [3]; at 1.2 µM 1% | [3]; at 3.7 µM 7%

Cc1ccc([N+](=O)[O-])c2c(NCCC[N+](C)(C)[O-])c3ccccc3nc12
inactive: [15]; at 1.2 µM -9% | [15]; at 3.7 µM -10% | [15]; at 11.0 µM -6% | [15]; at 33.0 µM 8% | [15]; at 100.0 µM 54% | [5]; at 1.2 µM -2% | [5]; at 3.7 µM 0% | [5]; at 11.0 µM -6% | [5]; at 33.0 µM 5% | [5]; at 100.0 µM 1% | [6]; at 1.2 µM 4% | [6]; at 3.7 µM 7% | [6]; [17] -16% | [6]; at 11.0 µM 3% | [6]; at 33.0 µM 38% | [6]; [18] 44% | [6]; at 50.0 µM 61.2% | [7]; at 1.2 µM -15% | [7]; at 3.7 µM -10% | [7]; [17] 11% | [7]; at 11.0 µM -14% | [7]; at 33.0 µM -1% | [7]; [18] 64% | [7]; at 50.0 µM 1.6% | [8]; at 1.2 µM 11% | [8]; at 3.7 µM 15% | [8]; at 11.0 µM 43% | [9]; [17] 6% | [9]; [18] 62% | [9]; at 50.0 µM 56.8% | [11]; [17] 18% | [12]; at 1.2 µM -11% | [12]; at 3.7 µM -4% | [12]; [17] -22% | [12]; at 11.0 µM -20% | [12]; at 33.0 µM -13% | [12]; [18] 3% | [12]; at 50.0 µM -36% | [12]; at 100.0 µM -17% | [14]; at 1.2 µM 26% | [14]; at 3.7 µM 11% | [14]; at 11.0 µM 10% | [14]; at 33.0 µM -12% | [14]; at 100.0 µM 27% | [1]; at 1.2 µM -7% | [1]; at 3.7 µM 6% | [1]; at 11.0 µM 31% | [1]; at 33.0 µM 66% | [2]; [17] 31% | [2]; at 50.0 µM 45.1%
active: [6]; at 100.0 µM 81% | [7]; at 100.0 µM 82% | [8]; at 33.0 µM 91% | [8]; at 100.0 µM 96% | [11]; [18] 91% | [11]; at 50.0 µM 77.8% | [1]; at 100.0 µM 81% | [2]; [18] 82%

Nc1ccc(S(=O)(=O)Nc2nc3c(c(=O)[nH]2)CCCC3)cc1
active: [16]; at 11.0 µM 93% | [16]; at 33.0 µM 99% | [16]; at 100.0 µM 100% | [15]; at 11.0 µM 80% | [15]; at 33.0 µM 99% | [15]; at 100.0 µM 99% | [5]; at 33.0 µM 98% | [5]; at 100.0 µM 99% | [6]; at 11.0 µM 93% | [6]; at 33.0 µM 99% | [6]; [18] 98% | [6]; at 50.0 µM 99.5% | [6]; at 100.0 µM 99% | [7]; at 33.0 µM 99% | [7]; [18] 99% | [7]; at 50.0 µM 99.5% | [7]; at 100.0 µM 99% | [8]; at 11.0 µM 94% | [8]; at 33.0 µM 100% | [8]; at 100.0 µM 100% | [9]; [18] 99% | [9]; at 50.0 µM 99.5% | [10]; at 33.0 µM 99% | [10]; at 100.0 µM 99% | [11]; [18] 99% | [11]; at 50.0 µM 99.2% | [12]; at 11.0 µM 92% | [12]; at 33.0 µM 99% | [12]; [18] 98% | [12]; at 50.0 µM 99.3% | [12]; at 100.0 µM 99% | [13]; at 3.7 µM 73% | [13]; at 11.0 µM 99% | [13]; at 33.0 µM 100% | [13]; at 100.0 µM 100% | [14]; at 11.0 µM 75% | [14]; at 33.0 µM 99% | [14]; at 100.0 µM 99% | [1]; at 11.0 µM 95% | [1]; at 33.0 µM 99% | [1]; at 100.0 µM 99% | [2]; [17] 84% | [2]; [18] 99% | [2]; at 50.0 µM 99.4% | [3]; at 11.0 µM 85% | [3]; at 33.0 µM 99% | [3]; at 100.0 µM 99%
inactive: [16]; at 1.2 µM 5% | [16]; at 3.7 µM 31% | [15]; at 1.2 µM 12% | [15]; at 3.7 µM 47% | [5]; at 1.2 µM 2% | [5]; at 3.7 µM 0% | [5]; at 11.0 µM 50% | [6]; at 1.2 µM 21% | [6]; at 3.7 µM 22% | [6]; [17] 31% | [7]; at 1.2 µM 0% | [7]; at 3.7 µM 4% | [7]; [17] 28% | [7]; at 11.0 µM 48% | [8]; at 1.2 µM 19% | [8]; at 3.7 µM 33% | [9]; [17] 44% | [10]; at 1.2 µM 5% | [10]; at 3.7 µM 5% | [10]; at 11.0 µM 21% | [11]; [17] 8% | [12]; at 1.2 µM 33% | [12]; at 3.7 µM 40% | [12]; [17] 14% | [13]; at 1.2 µM 29% | [14]; at 1.2 µM 8% | [14]; at 3.7 µM 20% | [1]; at 1.2 µM 36% | [1]; at 3.7 µM 47% | [3]; at 1.2 µM 33% | [3]; at 3.7 µM 48%
